Reference: PubChem BioAssay AID1259415 (National Center for Advancing Translational Sciences (NCATS), 2018)
Hit rate of the full screen: of about 410,000 compounds, about 18,000 (4.4%) were called active. Inconclusive results (about 7%) are left out. For the sample, actives were picked, then their nearest neighbours and some compounds at random. Unmarked numbers belong to inactive results. No stated cut-off is given here; in the data, active means activity change below about -60%; inconclusive means no clear call, values can overlap the other calls; inactive means above about -39%.

Assay: qHTS Assay for inhibitors of the human cytomegalovirus (HCMV)
Settings: HFF cells, HCMV-luciferase reporter, 72 h; at 57.5 µM; stronger effect = lower value
Outline: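 Screen run at 2 compound doses on HFFs infected with reporter HCMV, MOI 1 PFU/cell. Luciferase activity from cell lysates at 72 h post infection gave inhibition relative to buffer-only and Salinomycin wells.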
On the % scale 0 is the no-effect control and ±100 the full control effect.

SMILES | activity change, negative = inhibition
OC[C@@H]1CN(Cc2ccc(-c3ccccc3)cc2)C[C@H](n2cnc3c(NC4CCCC4)ncnc32)O1 | -84.2% (active)
Cc1ccc(Nc2c(-c3ccc(C)cc3)nc3cnccn23)cc1 | 31.2%
Cn1c(Cc2cccc3ccccc23)nnc1SCC(=O)N1CCN(c2cccc(Cl)c2)CC1 | -71.4% (active)
O=C(NCCCN1CCCC1=O)c1cccc(S(=O)(=O)NCc2ccccc2)c1 | 0.765%
CC(C)(C)OC(=O)C[C@@H]1C/C=C\C[C@@H](CC(=O)N[C@H](CO)Cc2ccccc2)C(=O)NC[C@@H](c2ccccc2)OC1=O | -6.88%
CC(=O)N1CCc2ccc(N)cc21 | -18%
CN(C)S(=O)(=O)c1cccc(NC(=O)COC(=O)C2(c3ccccc3F)CCCC2)c1 | -26.2%
Cc1cc(F)ccc1NC1(c2ccccc2)C(=O)c2ccccc2C1=O | 6.52%
CCNS(=O)(=O)c1ccc(NC(=O)CSc2nc(-c3ccco3)cc(C(F)(F)F)n2)cc1 | 19.7%
CCCCN1CCNC1=S | 47%
Cc1[nH]c2ccccc2c1C(=O)CN1CCCC(C)C1 (stereo not drawn) | 64%
COc1ccc(-c2cnn(C(C)(C)C(=O)Nc3ccccn3)c2)cc1OC | 25%
CN1CCN(CCCNC(=O)c2ccc(/C=C3\Oc4ccccc4N(Cc4ccc(Cl)cc4)C3=O)cc2)CC1 | -110% (active)
Cc1ccc(NC(=O)c2nc(S(=O)(=O)Cc3cccc(C)c3)ncc2Cl)cc1 | -94.3% (active)
Cc1nc(-c2ccc([N+](=O)[O-])cc2)c(-c2ccccc2)o1 | -90.1% (active)
Cc1ccccc1-n1c(C)cc(/C=N/NC(=O)c2ccc(CN3CCOCC3)cc2)c1C | -25.2%
C=CCC1(C#N)C(=S)NC(C)=C(C(=O)OCC)C1c1ccccc1 (stereo not drawn) | 21.2%
Fc1ccc(Nc2nnns2)cc1 | 21.3%
CC(C)(C)c1ccc(C(=O)NCc2nnc(SCC(=O)N3CCCc4ccccc43)n2-c2ccccc2)cc1 | -18.4%
COc1cc(OC)c(OC)cc1/C=C/c1nc2cc3ccccc3cc2c(=O)n1-c1ccc(F)c(Cl)c1 | 11%
Cc1ccc(CN2CCCn3nc(C(=O)NCc4ccccc4Cl)cc3C2=O)cc1 | -16.2%
Cc1cc(C)cc(NS(=O)(=O)c2ccc(Oc3ncc(C(F)(F)F)cc3Cl)cc2)c1 | -17.1%

SMILES | activity change, negative = inhibition
C=CCN1C(=O)C(Cc2ccc(OCC)cc2)SC1=Nc1ccc(C(=O)O)cc1 (stereo not drawn) | 10.9%
CCOc1ccc(S(=O)(=O)c2cn(Cc3ccccc3)c3ccc(OCC)cc3c2=O)cc1 | -13.1%
CCc1nc(C)cn1S(=O)(=O)c1cc(OC)c(C)cc1C | -33.9%
COc1ccc(CCn2cc3c(c2-c2ccc(Br)cc2)c(=O)n(C)c(=O)n3C)cc1OC | 15.4%
CCOc1ccc(/C(O)=C2/C(=O)C(=O)N(Cc3cccnc3)C2c2ccc(N(C)C)cc2)c(C)c1 (stereo not drawn) | 19.8%
Cc1ccc(Nc2c(-c3ccc(C)s3)nc3ccccn23)cc1 | 74.5%
CCOC(=O)C1=C(CC)Nc2ccccc2N=C1N | 40.2%
CCOc1ccc(CNC(=O)CCc2c(C)nn(-c3ccc(N4CCCCC4)nn3)c2C)cc1 | 17.5%
O=C(NNS(=O)(=O)c1ccc(Cl)cc1)C1CCN(Cc2ccccc2)CC1 | 14.7%
COc1ccc(CNC(=O)CNC(=O)c2sc3ccccc3c2Cl)cc1OC | -67.8% (active)
COc1ccccc1CNc1nc(Nc2ccccc2Cl)c2sccc2n1 | -67.2% (active)
CCCCOc1ccc(CN2C(=O)C(=O)c3cc(Br)cc(C)c32)cc1OC | -102% (active)
CCOC(=O)c1ccc(NC(=O)c2csc3c2CCCCC3)cc1 | 26.3%
Cn1c(=O)oc2cc(S(=O)(=O)CCC(=O)NCCc3ccc(Cl)cc3)ccc21 | 11.3%
Cc1ccc(S(=O)(=O)c2nc(-c3ccco3)oc2SCC(=O)Nc2ccc(F)cc2)cc1 | 1.94%
CC(C)NC(=O)N1CCN(c2ccncc2S(=O)(=O)N2CCCCC2)CC1 | 9.43%
O=C(CCCn1c(=O)c2cccn2c2cccnc21)NCc1ccc(F)cc1 | -18%
CCOC(=O)c1c(N)n(-c2cccc(C)c2C)c2nc3ccccc3nc12 | 3.84%
Cc1nc2nc(C)c(NS(=O)(=O)c3ccc(C(C)(C)C)cc3)c(=O)n2[nH]1 | 2.48%
CN(Cc1ccccc1)S(=O)(=O)c1ccc(F)c(C(=O)Nc2cccc(Cl)c2Cl)c1 | 6.47%
CCc1cc2c(NC3CCCC3)ncnc2s1 | -76.1% (active)
COc1cccc(CNC(=O)CCC(=O)N2CC3CCCN3c3ccccc32)c1 (stereo not drawn) | -5.74%

SMILES | activity change, negative = inhibition
Fc1ccc(CSc2nnc(-c3cc4c(s3)-c3ccccc3CC4)o2)cc1 | 20.4%
CC1=NN(C(=O)c2ccc(Br)cc2)C(O)(c2ccccc2)C1 (stereo not drawn) | -17.6%
O=C(Nc1ccc2oc(-c3ccc(O)c(Br)c3)nc2c1)c1cc2ccccc2o1 | 17.1%
CCCS(=O)(=O)c1ncc(Cl)c(C(=O)Nc2scc(-c3ccccc3)c2C(=O)OCC)n1 | -98.8% (active)
O=C(NC1CCCCC1)c1ccc(Cn2c(SCc3ccccc3)nc3cccnc32)cc1 | 13.4%
COC(=O)Cc1[nH]n(-c2nc3ccccc3s2)c(=O)c1C(C)=Nc1ccc(OC)cc1 | -94.3% (active)
COC(=O)c1scc(-c2ccc(C)cc2)c1S(=O)(=O)Nc1cc(Cl)c(OC)cc1OC | -32.1%
O=C(NCCc1ccc(C(F)(F)F)cc1)c1ccc2c(c1)OCO2 | -38.1%
O=C(CCl)N(Cc1cccc([N+](=O)[O-])c1)c1cccc(Cl)c1 | -99.6% (active)
COc1ccc(NC(=O)CSc2ncnc3[nH]ncc23)cc1 | -2.36%
COc1ccc(NC(=O)C2(C)Cc3c(-c4cccc(NC(C)=O)c4)ccnc3O2)cc1OC (stereo not drawn) | 16%
COc1cccc(C(=O)Nc2ccc(-c3cc(C(F)(F)F)nn3-c3ccccc3)cc2)c1 | -87.7% (active)
COc1cccc(C(O)c2nc(-c3ccc(C)c(C)c3)cs2)c1 (stereo not drawn) | -60.7% (active)
COC(=O)c1c(NC(=O)CCCOc2ccccc2)sc2c1CCC(C)C2 (stereo not drawn) | 5.16%
COc1ccc(C2C(=O)N(C3CCCCC3)CC(=O)N2Cc2ccccc2Cl)cc1OC (stereo not drawn) | -0.212%
CCCCNS(=O)(=O)CCNCc1ccccc1OC | -20.1%
O=C(c1cccnc1)N1CCN(S(=O)(=O)c2cccs2)CC1 | 7.09%
Cn1c(CCc2ccccc2)nnc1SCC(N)=O | 8.58%
O=C(c1ccc(N2CCOCC2)c([N+](=O)[O-])c1)N1CCN(S(=O)(=O)c2cccs2)CC1 | 5.8%
O=C(CCc1cn(Cc2ccc(F)cc2)c2ccccc12)NC1CCCCC1 | 4.53%
Cn1cc(S(=O)(=O)N2CCCCCC2)cc1C(=O)N1CCN(c2ccc(F)cc2)CC1 | -13.3%
COc1cc(OC)cc(C(=O)Nc2cc3nn(-c4ccccc4)nc3cc2Cl)c1 | 99.1%

SMILES | activity change, negative = inhibition
COc1ccc(OC)c(CNC(=O)Cn2nc(C)c3c(C)n(-c4ccccc4)nc3c2=O)c1 | -18.6%
CC(=O)c1ccc(OCC(=O)N(C)C2CCS(=O)(=O)C2)cc1 (stereo not drawn) | -17%
O=C(CSc1nc2nccnc2c(=O)n1Cc1cccs1)Nc1ccccc1F | -31.3%
CCN1CCN(CCCNC(=O)c2cnn(-c3ccc(C)cc3C)c2C2CCN(C(=O)OC(C)(C)C)CC2)CC1 | -13.5%
COc1ccc2c3c([nH]c2c1)[C@@H](CO)N(C(=O)C1CC1)CC31CCN(Cc2nccs2)CC1 | -2.14%
Cc1c(Cl)c([N+](=O)[O-])nn1CC(=O)NCC1CCCO1 (stereo not drawn) | 35.2%
CC1(C(=O)Nc2ccc3c(c2)OCCO3)CCN1C(=O)Cc1cc(F)ccc1F (stereo not drawn) | 20.3%
O=C(N/N=C/c1cccnc1)c1cc2ccccc2cc1O | -98% (active)
Cc1nc(N)sc1-c1ccccc1 | -23.6%
O=C(Nc1ccc(Oc2ccccc2)cc1)C1CCN(S(=O)(=O)c2ccc(Cl)cc2)CC1 | -10.9%
Cc1ccc(N(CC(=O)NCc2ccc(Cl)cc2)S(=O)(=O)N(C)C)cc1 | -16.9%
Cc1[nH]c(=O)c(C(=O)/C=C/c2ccccc2)c2c1CCCC2 | -104% (active)
COc1cc(/C=C/C(=O)N2CCc3ccccc3C2)cc(OC)c1OC | 84.9%
COC(=O)C1=C(C)N(C(C)c2ccccc2)C(=O)/C1=C\c1ccco1 (stereo not drawn) | 29.2%
NS(=O)(=O)c1ccc(NC(=O)C(=O)Nc2ccc3nc4n(c(=O)c3c2)CCCCC4)cc1 | 13.4%
CC(=NCc1ccc2c(c1)OCO2)C1=C(O)c2ccccc2C1=O | 14.5%
O=C(CN1CCN(Cc2ccc(Cl)cc2)C1=O)NCc1ccc(F)cc1 | -24.9%
O=C(CCCN1C(=O)/C(=C/c2ccccc2)SC1=S)Nc1ccc(O)cc1 | -85.4% (active)
CCCCn1c(N)c(N(CCC(C)C)C(=O)COC(=O)c2cccnc2OCC)c(=O)[nH]c1=O | -5.28%
Cc1c(C#N)c(NC(=O)c2ccccc2)n(Cc2ccccc2)c1C | -33.4%
Cc1cccc(-n2ncc(Cl)c(Cl)c2=O)c1 | -104% (active)
O=C(CO/N=C/c1ccccc1O)NNC(=O)c1ccccc1Cl | 35%
